Holding throughout (test): DAPPL (digital affinity profiling via proximity ligation, sequencing); 10 mM Tris-HCl pH 7.5, 50 mM NaCl, 1 mM DTT, 4% glycerol, room temperature, 30 min; GST-TFs on glutathione beads, 16-mer random dsDNA library, 0.1% formaldehyde crosslink after washing; high values mean tight binding
The target of one assay is T1, FEV (Homo sapiens, UniProt Q99581 1-238).
T1 sequence: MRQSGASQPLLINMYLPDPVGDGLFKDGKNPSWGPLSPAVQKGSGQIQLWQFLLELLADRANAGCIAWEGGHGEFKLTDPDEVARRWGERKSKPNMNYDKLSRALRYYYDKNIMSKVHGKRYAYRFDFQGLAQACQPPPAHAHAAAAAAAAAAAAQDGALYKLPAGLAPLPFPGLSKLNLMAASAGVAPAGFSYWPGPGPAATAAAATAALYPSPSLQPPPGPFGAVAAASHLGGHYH
To be noted: protein: recombinant; tags: N-terminal GST; dsDNA, one strand shown. In short, it runs like this:
(§1)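 Yeast served to express human transcription factors as GST fusions, which were then captured on glutathione beads and labelled with DNA barcodes. Pooled with a tag-only sample, they were incubated with 200 nmole of a 16-mer random double-stranded DNA library for 30 min at room temperature in Tris/NaCl/DTT/glycerol buffer, washed, crosslinked with 0.1% formaldehyde, ligated by proximity, amplified by PCR and sequenced. Dividing each hexamer's read frequency for a factor by its frequency for the tag-only sample gives the binding signal.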

In the next assay the target is ETV5 (Homo sapiens, UniProt P41161 1-510). To be noted: protein: recombinant; tags: N-terminal GST; dsDNA, one strand shown. In short, it runs like this: as §1
ETV5, sequence (P41161 whole entry): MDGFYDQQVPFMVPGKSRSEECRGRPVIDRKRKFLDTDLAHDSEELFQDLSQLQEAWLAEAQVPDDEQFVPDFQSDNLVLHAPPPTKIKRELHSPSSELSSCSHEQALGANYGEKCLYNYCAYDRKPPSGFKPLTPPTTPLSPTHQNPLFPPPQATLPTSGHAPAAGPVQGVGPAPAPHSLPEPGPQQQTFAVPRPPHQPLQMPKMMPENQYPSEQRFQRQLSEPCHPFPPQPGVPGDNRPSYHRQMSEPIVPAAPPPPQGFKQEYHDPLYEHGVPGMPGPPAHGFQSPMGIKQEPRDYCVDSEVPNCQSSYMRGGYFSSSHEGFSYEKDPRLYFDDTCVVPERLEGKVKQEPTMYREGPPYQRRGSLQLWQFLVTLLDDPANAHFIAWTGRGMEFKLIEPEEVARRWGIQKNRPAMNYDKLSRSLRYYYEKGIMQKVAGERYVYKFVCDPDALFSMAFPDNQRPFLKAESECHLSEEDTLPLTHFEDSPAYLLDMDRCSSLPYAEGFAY
Another assay deals with HSF1 (Homo sapiens, UniProt Q00613 1-529). To be noted: protein: recombinant; tags: N-terminal GST; chain copies: 3; dsDNA, one strand shown. In short, it runs like this: as §1
HSF1, sequence (Q00613 whole entry): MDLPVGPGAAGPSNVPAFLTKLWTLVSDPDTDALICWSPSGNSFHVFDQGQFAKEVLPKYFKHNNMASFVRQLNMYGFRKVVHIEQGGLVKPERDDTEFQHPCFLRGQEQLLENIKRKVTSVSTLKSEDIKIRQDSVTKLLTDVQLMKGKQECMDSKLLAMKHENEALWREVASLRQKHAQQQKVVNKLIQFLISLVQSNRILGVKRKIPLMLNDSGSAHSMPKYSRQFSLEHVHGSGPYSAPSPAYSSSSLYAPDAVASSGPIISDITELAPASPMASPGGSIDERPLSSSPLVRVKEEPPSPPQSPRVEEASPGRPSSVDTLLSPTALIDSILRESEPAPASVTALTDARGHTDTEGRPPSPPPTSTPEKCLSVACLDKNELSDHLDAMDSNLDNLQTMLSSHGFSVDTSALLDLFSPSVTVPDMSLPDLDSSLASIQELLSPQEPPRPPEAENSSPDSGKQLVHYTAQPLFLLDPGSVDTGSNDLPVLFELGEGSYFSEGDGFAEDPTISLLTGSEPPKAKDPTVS
Another assay deals with T2, SPIC (Homo sapiens, UniProt Q8N5J4 1-248).
T2 sequence: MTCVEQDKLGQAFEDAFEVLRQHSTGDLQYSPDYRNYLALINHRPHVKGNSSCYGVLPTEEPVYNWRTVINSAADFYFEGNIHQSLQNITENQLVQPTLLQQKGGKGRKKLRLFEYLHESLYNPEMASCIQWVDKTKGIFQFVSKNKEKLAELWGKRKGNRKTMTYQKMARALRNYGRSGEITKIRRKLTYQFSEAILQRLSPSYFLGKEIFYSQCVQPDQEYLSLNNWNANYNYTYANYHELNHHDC
To be noted: protein: recombinant; tags: N-terminal GST; dsDNA, one strand shown. In short, it runs like this: as §1

The target of another assay is ELF4 (Homo sapiens, UniProt Q99607 1-663). To be noted: protein: recombinant; tags: N-terminal GST; dsDNA, one strand shown. In short, it runs like this: as §1
ELF4, sequence (Q99607 whole entry): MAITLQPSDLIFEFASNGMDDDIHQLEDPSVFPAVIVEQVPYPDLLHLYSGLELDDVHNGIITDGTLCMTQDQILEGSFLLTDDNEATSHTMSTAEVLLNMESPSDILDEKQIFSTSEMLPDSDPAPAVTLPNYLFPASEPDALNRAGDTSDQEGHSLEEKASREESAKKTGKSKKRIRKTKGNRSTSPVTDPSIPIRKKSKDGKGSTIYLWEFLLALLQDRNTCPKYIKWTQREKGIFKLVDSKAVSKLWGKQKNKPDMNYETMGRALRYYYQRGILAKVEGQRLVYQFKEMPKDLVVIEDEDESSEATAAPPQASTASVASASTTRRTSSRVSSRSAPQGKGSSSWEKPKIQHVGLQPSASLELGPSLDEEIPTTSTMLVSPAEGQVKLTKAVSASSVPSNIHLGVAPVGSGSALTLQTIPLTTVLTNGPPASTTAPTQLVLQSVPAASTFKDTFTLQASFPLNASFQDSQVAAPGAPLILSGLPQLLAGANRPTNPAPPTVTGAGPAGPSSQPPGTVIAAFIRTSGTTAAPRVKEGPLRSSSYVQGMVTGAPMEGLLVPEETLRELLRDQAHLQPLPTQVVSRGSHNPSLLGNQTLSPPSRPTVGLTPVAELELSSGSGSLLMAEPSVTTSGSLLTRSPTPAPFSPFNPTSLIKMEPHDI
Another assay concerns the target T3, ELK4 (Homo sapiens, UniProt P28324-2 1-405).
T3 sequence: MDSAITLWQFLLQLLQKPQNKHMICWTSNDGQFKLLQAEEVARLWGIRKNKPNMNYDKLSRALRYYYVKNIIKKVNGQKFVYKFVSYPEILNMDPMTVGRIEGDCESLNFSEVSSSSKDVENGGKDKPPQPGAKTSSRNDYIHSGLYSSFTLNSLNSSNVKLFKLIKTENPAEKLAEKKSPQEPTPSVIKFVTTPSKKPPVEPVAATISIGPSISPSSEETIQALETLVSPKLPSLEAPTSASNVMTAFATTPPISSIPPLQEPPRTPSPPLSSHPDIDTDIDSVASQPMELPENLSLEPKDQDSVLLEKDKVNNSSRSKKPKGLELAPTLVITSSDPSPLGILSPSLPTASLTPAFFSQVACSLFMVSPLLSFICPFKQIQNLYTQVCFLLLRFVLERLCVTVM
To be noted: protein: recombinant; tags: N-terminal GST; dsDNA, one strand shown. In short, it runs like this: as §1

For a further assay, the target named is T4, ETV2 (Homo sapiens, UniProt O00321 1-342).
T4 sequence: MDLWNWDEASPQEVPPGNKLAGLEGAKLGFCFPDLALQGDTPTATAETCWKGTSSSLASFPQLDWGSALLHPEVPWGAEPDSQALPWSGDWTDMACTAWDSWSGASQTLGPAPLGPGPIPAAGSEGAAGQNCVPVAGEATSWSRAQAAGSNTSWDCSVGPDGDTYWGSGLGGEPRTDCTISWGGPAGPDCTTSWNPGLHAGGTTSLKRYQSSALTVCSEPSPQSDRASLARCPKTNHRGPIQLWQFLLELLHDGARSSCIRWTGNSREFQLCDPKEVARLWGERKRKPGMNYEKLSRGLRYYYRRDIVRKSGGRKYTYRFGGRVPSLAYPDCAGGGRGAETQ
To be noted: protein: recombinant; tags: N-terminal GST; dsDNA, one strand shown. In short, it runs like this: as §1

For a further assay, the target named is T5, ELF3 (Homo sapiens, UniProt P78545 1-371).
T5 sequence: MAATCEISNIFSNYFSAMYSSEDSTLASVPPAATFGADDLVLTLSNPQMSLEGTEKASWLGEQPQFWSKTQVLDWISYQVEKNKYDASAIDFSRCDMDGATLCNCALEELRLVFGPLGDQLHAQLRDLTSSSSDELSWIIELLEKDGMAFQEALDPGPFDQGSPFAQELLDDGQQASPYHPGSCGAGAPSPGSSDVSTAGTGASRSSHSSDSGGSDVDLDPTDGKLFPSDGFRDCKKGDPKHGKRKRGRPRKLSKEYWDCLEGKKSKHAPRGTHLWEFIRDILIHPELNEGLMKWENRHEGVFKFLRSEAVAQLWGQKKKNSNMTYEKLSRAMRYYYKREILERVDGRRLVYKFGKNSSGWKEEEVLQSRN
To be noted: protein: recombinant; tags: N-terminal GST; dsDNA, one strand shown. In short, it runs like this:
as §1

A further assay addresses CRX (Homo sapiens, UniProt O43186 1-299). To be noted: protein: recombinant; tags: N-terminal GST; dsDNA, one strand shown. In short, it runs like this:
as §1

The target of the next assay is ETV1 (Homo sapiens, UniProt P50549 1-477). To be noted: protein: recombinant; tags: N-terminal GST; dsDNA, one strand shown. In short, it runs like this:
as §1

CRX, sequence (O43186 whole entry): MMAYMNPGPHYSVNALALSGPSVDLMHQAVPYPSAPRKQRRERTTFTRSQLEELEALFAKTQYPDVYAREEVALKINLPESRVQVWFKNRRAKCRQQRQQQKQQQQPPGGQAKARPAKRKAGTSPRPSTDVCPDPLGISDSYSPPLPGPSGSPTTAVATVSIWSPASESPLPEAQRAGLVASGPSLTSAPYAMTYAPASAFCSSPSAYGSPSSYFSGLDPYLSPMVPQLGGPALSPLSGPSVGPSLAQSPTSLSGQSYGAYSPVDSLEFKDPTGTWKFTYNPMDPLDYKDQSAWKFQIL
ETV1, sequence (P50549 whole entry): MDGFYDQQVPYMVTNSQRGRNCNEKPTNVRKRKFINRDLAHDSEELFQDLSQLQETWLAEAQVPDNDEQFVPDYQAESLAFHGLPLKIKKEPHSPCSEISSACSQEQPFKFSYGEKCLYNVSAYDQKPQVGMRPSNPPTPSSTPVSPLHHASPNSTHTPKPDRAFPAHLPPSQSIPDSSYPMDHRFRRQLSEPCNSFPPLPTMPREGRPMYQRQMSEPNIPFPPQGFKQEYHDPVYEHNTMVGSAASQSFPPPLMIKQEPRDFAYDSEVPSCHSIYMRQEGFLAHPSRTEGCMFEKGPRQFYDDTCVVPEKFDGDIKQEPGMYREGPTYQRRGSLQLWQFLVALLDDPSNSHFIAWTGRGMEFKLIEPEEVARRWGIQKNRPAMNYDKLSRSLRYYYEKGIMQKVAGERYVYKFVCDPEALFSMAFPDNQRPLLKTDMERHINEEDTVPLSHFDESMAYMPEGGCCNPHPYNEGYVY

Turning to TTATCC, the binding signal is 1.44 fold enrichment (6-mer frequency, TF over GST control) with FEV; 1.45 fold enrichment (6-mer frequency, TF over GST control) in the assay with ETV5; 2.49 fold enrichment (6-mer frequency, TF over GST control) with HSF1; 1.51 fold enrichment (6-mer frequency, TF over GST control) with SPIC; 1.33 fold enrichment (6-mer frequency, TF over GST control) with ELF4; 1.45 fold enrichment (6-mer frequency, TF over GST control) with ELK4. Besides, the binding signal is 1.61 fold enrichment (6-mer frequency, TF over GST control) in the assay with ETV2; 1.41 fold enrichment (6-mer frequency, TF over GST control) with ELF3; 3.97 fold enrichment (6-mer frequency, TF over GST control) in the assay with CRX; 1.27 fold enrichment (6-mer frequency, TF over GST control) in the assay with ETV1.

On to CTGCGC, for which the binding signal with FEV was 1.38 fold enrichment (6-mer frequency, TF over GST control); with ETV5, 1.34 fold enrichment (6-mer frequency, TF over GST control); with HSF1, 1.1 fold enrichment (6-mer frequency, TF over GST control); in the assay with SPIC, 1.22 fold enrichment (6-mer frequency, TF over GST control); in the assay with ELF4, 1.32 fold enrichment (6-mer frequency, TF over GST control); with ELK4, 1.2 fold enrichment (6-mer frequency, TF over GST control). The binding signal with ETV2 is 1.46 fold enrichment (6-mer frequency, TF over GST control); with ELF3, 1.27 fold enrichment (6-mer frequency, TF over GST control); with CRX, 1.11 fold enrichment (6-mer frequency, TF over GST control); in the assay with ETV1, 1.58 fold enrichment (6-mer frequency, TF over GST control).

As to TAATTC, the binding signal in the assay with FEV was 1.36 fold enrichment (6-mer frequency, TF over GST control); with ETV5, 1.44 fold enrichment (6-mer frequency, TF over GST control); in the assay with HSF1, 2.33 fold enrichment (6-mer frequency, TF over GST control); with SPIC, 1.44 fold enrichment (6-mer frequency, TF over GST control); with ELF4, 1.48 fold enrichment (6-mer frequency, TF over GST control); with ELK4 it was 1.3 fold enrichment (6-mer frequency, TF over GST control). The binding signal was 1.51 fold enrichment (6-mer frequency, TF over GST control) with ETV2; 1.29 fold enrichment (6-mer frequency, TF over GST control) with ELF3; 3.05 fold enrichment (6-mer frequency, TF over GST control) with CRX; 1.4 fold enrichment (6-mer frequency, TF over GST control) with ETV1.

Turning to AACTAC, the binding signal in the assay with FEV was 1.35 fold enrichment (6-mer frequency, TF over GST control); with ETV5, 1.38 fold enrichment (6-mer frequency, TF over GST control); in the assay with HSF1, 1.22 fold enrichment (6-mer frequency, TF over GST control); with SPIC it was 1.35 fold enrichment (6-mer frequency, TF over GST control); with ELF4, 1.39 fold enrichment (6-mer frequency, TF over GST control); in the assay with ELK4, 1.32 fold enrichment (6-mer frequency, TF over GST control). The binding signal in the assay with ETV2 was 1.42 fold enrichment (6-mer frequency, TF over GST control); with ELF3 it was 1.31 fold enrichment (6-mer frequency, TF over GST control); with CRX, 1.2 fold enrichment (6-mer frequency, TF over GST control); with ETV1, 1.34 fold enrichment (6-mer frequency, TF over GST control).

In the case of CTAATC, the binding signal is 1.33 fold enrichment (6-mer frequency, TF over GST control) with FEV; 1.32 fold enrichment (6-mer frequency, TF over GST control) with ETV5; 3.22 fold enrichment (6-mer frequency, TF over GST control) with HSF1; 1.41 fold enrichment (6-mer frequency, TF over GST control) with SPIC; 1.42 fold enrichment (6-mer frequency, TF over GST control) in the assay with ELF4; 1.35 fold enrichment (6-mer frequency, TF over GST control) with ELK4. For the same sequence, the binding signal with ETV2 was 1.41 fold enrichment (6-mer frequency, TF over GST control); with ELF3, 1.56 fold enrichment (6-mer frequency, TF over GST control); with CRX, 5.33 fold enrichment (6-mer frequency, TF over GST control); with ETV1 it was 1.49 fold enrichment (6-mer frequency, TF over GST control).

On to CTACTG, for which the binding signal was 1.33 fold enrichment (6-mer frequency, TF over GST control) in the assay with FEV; 1.35 fold enrichment (6-mer frequency, TF over GST control) in the assay with ETV5; 1.24 fold enrichment (6-mer frequency, TF over GST control) with HSF1; 1.32 fold enrichment (6-mer frequency, TF over GST control) with SPIC; 1.26 fold enrichment (6-mer frequency, TF over GST control) in the assay with ELF4; 1.26 fold enrichment (6-mer frequency, TF over GST control) with ELK4. Moreover, the binding signal with ETV2 is 1.4 fold enrichment (6-mer frequency, TF over GST control); with ELF3, 1.3 fold enrichment (6-mer frequency, TF over GST control); in the assay with CRX, 1.08 fold enrichment (6-mer frequency, TF over GST control); in the assay with ETV1, 1.3 fold enrichment (6-mer frequency, TF over GST control).

On to AAACTA, for which the binding signal in the assay with FEV was 1.29 fold enrichment (6-mer frequency, TF over GST control); with ETV5, 1.3 fold enrichment (6-mer frequency, TF over GST control); with HSF1 it was 1.31 fold enrichment (6-mer frequency, TF over GST control); with SPIC it was 1.18 fold enrichment (6-mer frequency, TF over GST control); with ELF4, 1.33 fold enrichment (6-mer frequency, TF over GST control); with ELK4, 1.22 fold enrichment (6-mer frequency, TF over GST control). For the same sequence, the binding signal with ETV2 was 1.29 fold enrichment (6-mer frequency, TF over GST control); with ELF3, 1.09 fold enrichment (6-mer frequency, TF over GST control); in the assay with CRX, 1.35 fold enrichment (6-mer frequency, TF over GST control); with ETV1, 1.36 fold enrichment (6-mer frequency, TF over GST control).

On to GATTCT, for which the binding signal in the assay with FEV was 1.13 fold enrichment (6-mer frequency, TF over GST control); with ETV5 it was 1.18 fold enrichment (6-mer frequency, TF over GST control); with HSF1 it was 2.08 fold enrichment (6-mer frequency, TF over GST control); in the assay with SPIC, 1.11 fold enrichment (6-mer frequency, TF over GST control); in the assay with ELF4, 1.19 fold enrichment (6-mer frequency, TF over GST control); with ELK4 it was 1.36 fold enrichment (6-mer frequency, TF over GST control). For the same sequence, the binding signal in the assay with ETV2 was 1.15 fold enrichment (6-mer frequency, TF over GST control); with ELF3, 1.05 fold enrichment (6-mer frequency, TF over GST control); with CRX it was 1.58 fold enrichment (6-mer frequency, TF over GST control); in the assay with ETV1, 1.25 fold enrichment (6-mer frequency, TF over GST control).

These data come from paper PMC7862700, “An all-to-all approach to the identification of sequence-specific readers for epigenetic DNA modifications on cytosine”.
